Measurements published in PubChem BioAssay (Tox21).
“And” between values parts separate entries of the source, which are not always exact repeats. Equal values may be shown once. Records with an inconclusive call do not appear. Entries that show only a call come without a potency. The source made the active and inactive calls. Unless noted, calls follow the shape of the full dose curve.

How the values were obtained:
[1] = Nuclear factor erythroid 2-related factor 2/antioxidant responsive element (Nrf2/ARE) small molecule agonists: luciferase reporter gene qHTS assay in human keratinocytes (AID 1919969); also: nearly all actives have a fitted effect of over 35% in size; also: potency is read from the fitted curve at half-maximal effect
[2] = target: Gonadotropin-releasing hormone receptor (Homo sapiens) (UniProt P30968); experiment: Human gonadotropin-releasing hormone receptor (GnRHR) small molecule agonists, calcium flux assay in GnRHR-HEK293 cells (AID 1920063); also: nearly all actives have a fitted effect of over 35% in size
Chain of Gonadotropin-releasing hormone receptor (Homo sapiens) (P30968 whole entry, looked up): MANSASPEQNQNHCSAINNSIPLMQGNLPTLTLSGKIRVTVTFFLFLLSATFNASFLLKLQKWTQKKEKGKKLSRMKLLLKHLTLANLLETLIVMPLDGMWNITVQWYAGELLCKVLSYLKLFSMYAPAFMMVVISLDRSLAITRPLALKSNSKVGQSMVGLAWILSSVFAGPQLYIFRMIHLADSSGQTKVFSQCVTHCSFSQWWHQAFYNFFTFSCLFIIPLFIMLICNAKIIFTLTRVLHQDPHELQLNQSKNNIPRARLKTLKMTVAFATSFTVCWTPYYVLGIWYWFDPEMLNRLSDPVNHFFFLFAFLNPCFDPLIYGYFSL
Outline: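 We seeded human GnRHR-expressing HEK293 cells for 18 hours, loaded them with calcium dye for an hour at 37 C, added test compounds, and recorded fluorescence intensity kinetically for three minutes.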

[3] = target: KiSS-1 receptor (Homo sapiens) (UniProt Q969F8); experiment: Human kisspeptin (KISS1R) small molecule agonists, calcium flux assay in KISS1R-HEK293 cells (AID 1920064; active = well fitted activation curve with a large enough effect in the repeat runs)
Chain of KiSS-1 receptor (Homo sapiens) (Q969F8 whole entry, looked up): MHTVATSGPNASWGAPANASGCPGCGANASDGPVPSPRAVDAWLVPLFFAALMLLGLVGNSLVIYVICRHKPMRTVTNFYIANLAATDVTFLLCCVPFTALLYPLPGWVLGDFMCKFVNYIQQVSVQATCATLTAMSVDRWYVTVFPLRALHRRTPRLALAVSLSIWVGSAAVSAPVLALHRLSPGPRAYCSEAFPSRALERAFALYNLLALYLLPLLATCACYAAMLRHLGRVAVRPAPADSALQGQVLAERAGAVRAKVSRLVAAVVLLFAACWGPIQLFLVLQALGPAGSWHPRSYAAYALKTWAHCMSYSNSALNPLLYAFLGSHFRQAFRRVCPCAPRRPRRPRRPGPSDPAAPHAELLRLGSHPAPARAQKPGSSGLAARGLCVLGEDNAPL
Outline: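 Kinetic calcium assay, 1 s sampling over 3 min at Ex/Em 480/540, in HEK293 cells engineered with human KISS1R; compounds delivered in DMSO after 1 h dye loading.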

[4] = G protein-coupled receptor (GPCR) small molecule agonists, calcium flux assay: HEK293 wild type cell line counter screen (AID 1920065)
Outline: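 Calcium-sensitive dye, loaded 1 h at 37 C into cells cultured 18 h, reports compound-evoked calcium release as fluorescence (Ex/Em 480/540), measured over 3 min. Agonist mode; 15-point titrations, triplicate.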

[5] = p53 small molecule agonists, cell-based qHTS assay with human liver microsomes: qHTS cell viability counter screen (AID 1963579); also: nearly all actives have a fitted effect of over 45% in size
Outline: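 In this multiplexed counter screen, the reporter plates were subsequently treated with CellTiter-Glo so that cell viability, reflected by luminescence, could be recorded for p53RE-bla cells dosed 16 h with compounds under microsomal activation (HLM and NADPH).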

[6] = p53 small molecule agonists, cell-based qHTS assay with rat liver microsomes: qHTS cell viability counter screen (AID 1963580); also: nearly all actives have a fitted effect of over 45% in size
Outline: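 In HCT-116 cells carrying a p53 response element-bla reporter, compounds were metabolically activated in situ by rat liver microsomes with NADPH over 16 h. Cell ATP content then served as the cytotoxicity measure.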

[7] = target: 5-hydroxytryptamine receptor 2A (Homo sapiens) (UniProt P28223); experiment: 5-hydroxytryptamine receptor 2A (HTR2A) small molecule antagonists, cell-based qHTS assay (AID 1963586); also: nearly all actives have a fitted effect of over 45% in size
Chain of 5-hydroxytryptamine receptor 2A (Homo sapiens) (P28223 whole entry, looked up): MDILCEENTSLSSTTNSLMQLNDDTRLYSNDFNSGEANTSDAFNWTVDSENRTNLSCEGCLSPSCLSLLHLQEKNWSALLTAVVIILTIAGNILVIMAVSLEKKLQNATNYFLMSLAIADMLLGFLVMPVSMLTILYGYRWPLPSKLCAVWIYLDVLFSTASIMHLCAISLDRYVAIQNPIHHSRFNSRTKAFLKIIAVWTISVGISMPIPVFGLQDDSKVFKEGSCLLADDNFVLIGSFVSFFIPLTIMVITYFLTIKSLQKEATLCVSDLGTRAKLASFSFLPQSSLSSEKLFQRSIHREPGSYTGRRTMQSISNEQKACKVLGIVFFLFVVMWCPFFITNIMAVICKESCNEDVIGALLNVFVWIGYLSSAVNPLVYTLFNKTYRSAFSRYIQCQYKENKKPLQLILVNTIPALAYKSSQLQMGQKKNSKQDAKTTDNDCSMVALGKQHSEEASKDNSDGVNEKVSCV
Outline: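 Antagonist-mode intracellular calcium assay: DOI (4 nM) added after 5 min compound pre-incubation at room temperature to dye-loaded HTR2A-CHO cells. Fluorescence followed for 3 min, sampled every second.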

[8] = target: 5-hydroxytryptamine receptor 2A (Homo sapiens) (UniProt P28223); experiment: 5-hydroxytryptamine receptor 2A (HTR2A) small molecule agonists, cell-based qHTS assay (AID 1963587); also: nearly all actives have a fitted effect of over 30% in size
Outline: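 HTR2A-CHO cells, plated 18 h at 37 C/5% CO2, dye-loaded 1 h at 37 C; compounds in DMSO added by pin tool (agonist mode). Intracellular calcium flux read as kinetic fluorescence on FDSS over 2 min at 1 s intervals.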

[9] = target: Muscarinic acetylcholine receptor M1 (Homo sapiens) (UniProt P11229); experiment: Cholinergic receptor muscarinic 1 (CHRM1) small molecule agonists, cell-based qHTS assay (AID 1963589); also: nearly all actives have a fitted effect of over 35% in size
Chain of Muscarinic acetylcholine receptor M1 (Homo sapiens) (P11229 whole entry, looked up): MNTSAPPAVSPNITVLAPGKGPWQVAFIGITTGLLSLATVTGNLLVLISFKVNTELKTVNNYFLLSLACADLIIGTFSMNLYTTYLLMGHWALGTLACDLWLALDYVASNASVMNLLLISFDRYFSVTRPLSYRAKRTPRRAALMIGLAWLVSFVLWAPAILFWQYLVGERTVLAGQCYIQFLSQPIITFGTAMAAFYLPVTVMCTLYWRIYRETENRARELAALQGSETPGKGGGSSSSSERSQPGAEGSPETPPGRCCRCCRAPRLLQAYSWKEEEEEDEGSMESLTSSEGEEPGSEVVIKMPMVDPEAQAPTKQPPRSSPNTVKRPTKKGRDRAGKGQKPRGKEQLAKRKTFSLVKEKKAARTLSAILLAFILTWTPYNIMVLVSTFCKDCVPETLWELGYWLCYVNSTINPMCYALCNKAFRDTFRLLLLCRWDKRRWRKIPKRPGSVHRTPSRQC
Outline: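 Measures agonist-induced intracellular calcium rise. Stable human CHRM1 CHO line, 1 h dye load at 37 C, compounds from DMSO, kinetic fluorescence read.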

[10] = cAMP Responsive Elements (CRE) small molecule agonists, cell-based qHTS assay (AID 1963590)
Outline: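 A CRE-responsive beta-lactamase reporter in HEK 293T cells was used. Treatment ran 3 h at 37 C; detection used LiveBLAzer B/G FRET substrate for 2 h at room temperature.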

[11] = cAMP Responsive Elements (CRE) small molecule antagonists, cell-based qHTS assay (AID 1963591; active = well fitted inhibition curve with a large enough effect in the signal ratio in the repeat runs, not every such curve was filed as active; the % refers to the signal ratio)
Outline: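 HEK293T cells carrying a CRE-driven beta-lactamase reporter receive compound and NKH477 (0.25 uM final) for 3 h. Fluorescence from LiveBLAzer B/G FRET substrate is read after 2 h at room temperature.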

[12] = target: Beta-2 adrenergic receptor (Homo sapiens) (UniProt P07550); experiment: Adrenergic beta2 receptor (ADRB2) small molecule antagonists, cell-based qHTS assay (AID 1963592); also: series mostly up to about 92 µM; nearly all actives have a fitted effect of over 50% in size
Chain of Beta-2 adrenergic receptor (Homo sapiens) (P07550 whole entry, looked up): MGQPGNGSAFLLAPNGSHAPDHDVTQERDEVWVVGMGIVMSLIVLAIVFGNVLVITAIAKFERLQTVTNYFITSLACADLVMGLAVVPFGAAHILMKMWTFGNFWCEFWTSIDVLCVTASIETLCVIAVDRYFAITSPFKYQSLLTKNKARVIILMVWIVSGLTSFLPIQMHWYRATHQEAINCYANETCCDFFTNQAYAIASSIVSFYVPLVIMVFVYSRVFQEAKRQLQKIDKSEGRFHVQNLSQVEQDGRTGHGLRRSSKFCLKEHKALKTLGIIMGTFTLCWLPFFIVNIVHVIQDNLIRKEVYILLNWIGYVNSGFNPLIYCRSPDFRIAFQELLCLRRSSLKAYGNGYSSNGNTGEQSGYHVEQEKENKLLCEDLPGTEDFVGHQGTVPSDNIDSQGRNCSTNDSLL
Outline: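 Cells (CHO, stable ADRB2 overexpression) incubated 18-20hr at 37C; compounds added from DMSO; agonist mix (1nM isoproterenol, 100uM IBMX, 25uM Ro-20-1724) added; 0.5hr RT; d2-cAMP and anti-cAMP-cryptate added; 1hr RT; 665/615 nm read.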

[13] = target: Beta-2 adrenergic receptor (Homo sapiens) (UniProt P07550); experiment: Adrenergic beta2 receptor (ADRB2) small molecule agonists, cell-based qHTS assay (AID 1963593);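 also: CHO cells stably overexpressing human ADRB2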
Outline: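 CHO cells stably over-expressing ADRB2 were plated overnight at 37C, then dosed with compounds plus a stimulation mix containing 100uM IBMX and 25uM Ro-20-1724 for 0.5hr at room temperature. cAMP was measured by HTRF competition, 1hr.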

[14] = target: D(2) dopamine receptor (Homo sapiens) (UniProt P14416); experiment: Dopamine D2 receptor (DRD2) small molecule agonists, cell-based qHTS assay (AID 1963594); also: nearly all actives have a fitted effect of over 35% in size
Chain of D(2) dopamine receptor (Homo sapiens) (P14416 whole entry, looked up): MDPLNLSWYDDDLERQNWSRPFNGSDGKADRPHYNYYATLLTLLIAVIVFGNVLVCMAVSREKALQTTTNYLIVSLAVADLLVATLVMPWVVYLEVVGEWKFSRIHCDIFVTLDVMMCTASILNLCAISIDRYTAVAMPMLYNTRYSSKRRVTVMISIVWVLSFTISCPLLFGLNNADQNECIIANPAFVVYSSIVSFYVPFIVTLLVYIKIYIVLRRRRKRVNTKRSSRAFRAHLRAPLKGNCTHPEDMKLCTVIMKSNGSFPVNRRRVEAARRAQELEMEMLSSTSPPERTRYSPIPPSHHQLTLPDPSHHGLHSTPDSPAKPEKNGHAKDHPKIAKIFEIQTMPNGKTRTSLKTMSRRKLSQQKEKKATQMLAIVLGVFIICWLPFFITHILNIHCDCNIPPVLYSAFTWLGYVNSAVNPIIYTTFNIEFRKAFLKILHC
Outline: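 HEK293 cells stably expressing DRD2 were cultured 24 h at 37 C, then given Ro20-1724 (0.1 mM final) and compounds for 10 min at room temperature. NKH477 (200nM) was then added for 30 min. cAMP was read by HTRF.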

[15] = target: D(2) dopamine receptor (Homo sapiens) (UniProt P14416); experiment: Dopamine D2 receptor (DRD2) small molecule antagonists, cell-based qHTS assay (AID 1963595; active = well fitted inhibition curve with a large enough effect in the signal ratio in the repeat runs, with a control signal flat; the % refers to the signal ratio)
Outline: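 Stable D2 receptor HEK293 line, 24 h after seeding. Compound preincubated 10 min, then quinpirole (12 nM) with forskolin analogue NKH477 (200 nM), 30 min, room temperature. Detection by time-resolved FRET of cAMP.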

[16] = p53 small molecule agonists, cell-based qHTS assay with human liver microsomes (AID 1963577);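 also: p53 response element beta-lactamase reporter cells with liver microsomes plus NADPH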
Outline: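 16 h, 37 C exposure of p53RE-bla cells to compounds with human liver microsomes and NADPH (0.5 mg/mL final each); detection via LiveBLAzer mixture, 2 h dark at room temperature.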

[17] = p53 small molecule agonists, cell-based qHTS assay: qHTS cell viability counter screen (AID 1963581); also: nearly all actives have a fitted effect of over 45% in size
Outline: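 Following 5 h attachment, HCT-116 p53RE-bla cells took up compound for 16 h at 37 C; the reporter was read with B/G FRET substrate (2 h RT), and viability then via CellTiter-Glo ATP luminescence.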

[18] = p53 small molecule agonists, cell-based qHTS assay (AID 1963582; active = well fitted activation curve with a large enough effect in the signal ratio in the repeat runs, not every such curve was filed as active; the % refers to the signal ratio)
Outline: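 In this cell-based concentration-response screen, a p53 response element drives beta-lactamase; cells received DMSO-borne compounds after 5 h culture and were incubated a further 16 h before FRET substrate development.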

[19] = target: Muscarinic acetylcholine receptor M1 (Homo sapiens) (UniProt P11229); experiment: Cholinergic receptor muscarinic 1 (CHRM1) small molecule antagonists, cell-based qHTS assay (AID 1963588); also: nearly all actives have a fitted effect of over 40% in size
Outline: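 CHRM1-CHO calcium-flux assay, antagonist mode. Cells were seeded 18 h, dye-loaded 1 h at 37 C and given compound for 5 min at RT, then acetylcholine was added at 50nM. FDSS fluorescence was read 3 min; 15 concentrations, three runs.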

[20] = p53 small molecule agonists, cell-based qHTS assay with rat liver microsomes (AID 1963578)
Outline: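 With rat liver microsomes and NADPH present (0.5 mg/mL final each), p53RE-bla cells are treated with compound for 16 h at 37 C. LiveBLAzer detection mixture is then applied for 2 h at room temperature in the dark.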

## O=C1NC(=O)c2ccccc21
[1]
  Potency: inactive
[2]
  Potency: inactive
[3]
  Potency: inactive
[4]
  Potency: inactive
[5]
  Potency: inactive
[6]
  Potency: inactive
[7]
  Potency: inactive
[8]
  Potency: inactive
[9]
  Potency: inactive
[10]
  Potency: inactive
[11]
  Potency: inactive
[12]
  Potency: inactive
[13]
  Potency: inactive
[14]
  Potency: inactive
[15]
  Potency: inactive

## COc1cc2c(c(OC)c1OC)-c1ccc(OC)c(=O)cc1[C@@H](NC(C)=O)CC2
[1]
  Potency: 152 nM (active) and 217 nM (active) and 188 nM (active)
[2]
  Potency: inactive
[3]
  Potency: inactive
[4]
  Potency: inactive
[11]
  Potency: inactive
[12]
  Potency: inactive
[13]
  Potency: inactive
[14]
  Potency: inactive

## CCCCOCCOCCO
[1]
  Potency: inactive
[3]
  Potency: inactive
[4]
  Potency: inactive
[16]
  Potency: inactive
[5]
  Potency: inactive
[6]
  Potency: inactive
[17]
  Potency: inactive
[18]
  Potency: inactive
[7]
  Potency: inactive
[8]
  Potency: inactive
[19]
  Potency: inactive
[9]
  Potency: inactive
[10]
  Potency: inactive
[11]
  Potency: inactive
[12]
  Potency: inactive
[13]
  Potency: inactive
[14]
  Potency: inactive
[15]
  Potency: inactive

## C=C(C)C(=O)OCC(CC)(COC(=O)C(=C)C)COC(=O)C(=C)C
[2]
  Potency: inactive
[3]
  Potency: inactive
[4]
  Potency: inactive
[16]
  Potency: inactive
[20]
  Potency: inactive
[5]
  Potency: inactive
[6]
  Potency: inactive
[17]
  Potency: inactive
[18]
  Potency: inactive
[7]
  Potency: inactive
[8]
  Potency: inactive
[9]
  Potency: inactive
[12]
  Potency: inactive
[14]
  Potency: inactive
[15]
  Potency: inactive

## CC(=O)[C@H]1CC[C@H]2[C@@H]3CC=C4C[C@@H](O)CC[C@]4(C)[C@H]3CC[C@]12C
[1]
  Potency: inactive
[2]
  Potency: inactive
[3]
  Potency: inactive
[16]
  Potency: inactive
[20]
  Potency: inactive
[5]
  Potency: inactive
[6]
  Potency: inactive
[17]
  Potency: inactive
[18]
  Potency: inactive
[8]
  Potency: inactive
[19]
  Potency: inactive
[9]
  Potency: inactive
[11]
  Potency: inactive
[12]
  Potency: inactive
[13]
  Potency: inactive
[14]
  Potency: inactive
[15]
  Potency: inactive

## OC[C@@H](O)[C@@H](O)[C@H](O)[C@H](O)CO
[1]
  Potency: inactive
[2]
  Potency: inactive
[3]
  Potency: inactive
[16]
  Potency: inactive
[20]
  Potency: inactive
[5]
  Potency: inactive
[6]
  Potency: inactive
[17]
  Potency: inactive
[18]
  Potency: inactive
[10]
  Potency: inactive
[11]
  Potency: inactive
[12]
  Potency: inactive
[13]
  Potency: inactive
[14]
  Potency: inactive
[15]
  Potency: inactive

## Cc1ccc(S(=O)(=O)NC(=O)NN2CCCCCC2)cc1
[1]
  Potency: inactive
[2]
  Potency: inactive
[3]
  Potency: inactive
[4]
  Potency: inactive
[6]
  Potency: inactive
[17]
  Potency: inactive
[10]
  Potency: inactive
[11]
  Potency: inactive
[12]
  Potency: inactive
[13]
  Potency: inactive
[14]
  Potency: inactive
[15]
  Potency: inactive
